In PubChem BioAssay AID1159580 (chemical genetic matrix, 2015):
Several values for one entry are separate records, joined by “and”; a condition that tells them apart may be missing. Equal values may be shown once. The campaign covered roughly 5,500 compounds. About 2,000 (36%) were called active. Another 18% or so got no clear call; they are omitted. No stated cut-off is given here; in the data, active means normalized growth mostly below about 0.91 (no sharp cut-off); inconclusive means no clear call, values can overlap the other calls; inactive means mostly above about 0.92. The list shows a part of the results.

Test: chemical genetic growth profiling, strain panel (AID 1159580);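 further: tested at 20 µM; growth read once vehicle control cultures reached saturation at 30 °C; 1 = growth at the plate median or of vehicle wells; lower values mean less growth of the strain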
Conditions: S. cerevisiae deletion strains, growth OD

Measured: normalized growth

COc1ccc2c(c1)OCC(Cc1ccc(OC)c(OC(C)=O)c1)C2=O (configuration not stated)
inactive: locus YAL013W, strain DEP1, active compounds read low 0.979 | locus YAL021C, strain ccr4, active compounds read low 0.974 | locus YAL026C, strain drs2, active compounds read low 0.967 | locus YAL030W, strain snc1, active compounds read low 0.973 | locus YBL061C, strain skt5, active compounds read low 0.967 | locus YBR009C, strain hhf1, active compounds read low 0.983 | locus YBR021W, strain FUR4, active compounds read low 0.883 | locus YBR023C, strain chs3, active compounds read low 0.965 | locus YBR171W, strain sec66, active compounds read low 0.962 | locus YBR229C, strain ROT2, active compounds read low 0.996 | locus YBR231C, strain swc5, active compounds read low 0.969 | locus YBR279W, strain paf1, active compounds read low 0.973 | locus YCL011C, strain gbp2, active compounds read low 0.985 | locus YCL016C, strain dcc1, active compounds read low 0.985 | locus YCL029C, strain bik1, active compounds read low 1.01 | locus YCL061C, strain MRC1, active compounds read low 0.976 | locus YCL069W, strain vba3, active compounds read low 0.982 | locus YCR088W, strain abp1, active compounds read low 0.984 | locus YDL005C, strain med2, active compounds read low 0.963 | locus YDL035C, strain GPR1, active compounds read low 0.99 | locus YDL040C, strain nat1, active compounds read low 0.96 | locus YDL074C, strain BRE1, active compounds read low 1.01 | locus YDL101C, strain DUN1, active compounds read low 0.988 | locus YDL134C, strain PPH21, active compounds read low 0.952 | locus YDL185W, strain tfp1, active compounds read low 1.02 | locus YDL192W, strain arf1, active compounds read low 1 | locus YDR001C, strain nth1, active compounds read low 0.982 | locus YDR069C, strain doa4, active compounds read low 0.958 | locus YDR101C, strain arx1, active compounds read low 0.996 | locus YDR137W, strain rgp1, active compounds read low 0.959 | locus YDR150W, strain NUM1, active compounds read low 0.982 | locus YDR159W, strain sac3, active compounds read low 0.975 | locus YDR162C, strain NBP2, active compounds read low 0.957 | locus YDR195W, strain ref2 1.04 | locus YDR297W, strain sur2, active compounds read low 0.978 | locus YDR318W, strain mcm21, active compounds read low 0.992 | locus YDR334W, strain swr1, active compounds read low 0.973 | locus YDR335W, strain msn5, active compounds read low 0.984 | locus YDR388W, active compounds read low 0.998 | locus YDR392W, strain spt3, active compounds read low 0.781 | locus YDR502C, strain sam2, active compounds read low 0.992 | locus YEL003W, strain gim4, active compounds read low 0.992 | locus YEL037C, strain rad23, active compounds read low 0.978 | locus YEL061C, strain CIN8 (second series), active compounds read low 0.984 | locus YEL061C, strain CIN8, active compounds read low 0.993 | locus YER015W, strain faa2, active compounds read low 0.98 | locus YER016W, strain bim1, active compounds read low 0.977 | locus YER110C, active compounds read low 1.02 | locus YER111C, strain swi4, active compounds read low 0.972 | locus YER155C, strain BEM2 (second series), active compounds read low 0.952 | locus YER155C, strain BEM2, active compounds read low 0.981 | locus YER167W, strain BCK2, active compounds read low 0.993 | locus YFR010W, strain ubp6, active compounds read low 0.969 | locus YGL078C, strain dbp3, active compounds read low 1 | locus YGL086W, strain mad1, active compounds read low 1.01 | locus YGL167C, strain pmr1, active compounds read low 0.957 | locus YGL173C, strain kem1, active compounds read low 0.954 | locus YGL227W, strain vid30, active compounds read low 0.979 | locus YGL240W, strain doc1, active compounds read low 0.99 | locus YGL248W, strain PDE1, active compounds read low 0.99 | locus YGL253W, strain hxk2, active compounds read low 0.93 | locus YGR078C, strain PAC10, active compounds read low 0.977 | locus YGR135W, strain pre9, active compounds read low 1 | locus YGR252W, strain gcn5, active compounds read low 1.01 | locus YHR013C, strain ard1, active compounds read low 0.95 | locus YHR027C, strain rpn1, active compounds read low 0.995 | locus YHR030C, strain SLT2, active compounds read low 1 and 1.05 | locus YHR079C, strain IRE1 (second series), active compounds read low 0.987 | locus YHR079C, strain IRE1, active compounds read low 1.01 | locus YHR094C, strain hxt1, active compounds read low 0.992 | locus YHR129C, strain ARP1, active compounds read low 0.998 | locus YHR142W, strain chs7, active compounds read low 0.965 | locus YHR200W, strain rpn10, active compounds read low 1.01 | locus YIL066C, strain RNR3, active compounds read low 0.982 | locus YIL073C, strain SPO22, active compounds read low 0.996 | locus YIL125W, strain kgd1, active compounds read low 1 | locus YIR030C, strain dcg1, active compounds read low 0.987 | locus YJL092W, strain hpr5, active compounds read low 0.98 | locus YJL095W, strain BCK1 (second series), active compounds read low 0.973 | locus YJL095W, strain BCK1, active compounds read low 0.991 and 1.05 | locus YJL115W, strain asf1, active compounds read low 0.983 | locus YJL129C, strain trk1, active compounds read low 0.945 | locus YJL134W, strain LCB3, active compounds read low 1 | locus YJL154C, strain vps35, active compounds read low 0.98 | locus YJL164C, strain tpk1, active compounds read low 0.97 | locus YJL166W, strain qcr8, active compounds read low 0.961 | locus YJL168C, strain set2, active compounds read low 0.99 | locus YJL187C, strain SWE1 (second series), active compounds read low 0.991 | locus YJL187C, strain SWE1, active compounds read low 0.978 | locus YJR043C, strain POL32, active compounds read low 1.01 | locus YJR066W, strain TOR1, active compounds read low 1 | locus YJR075W, strain HOC1, active compounds read low 0.983 | locus YKL009W, strain mrt4, active compounds read low 0.993 | locus YKL068W, active compounds read low 0.984 | locus YKL085W, strain MDH1 (second series), active compounds read low 0.982 | locus YKL085W, strain MDH1, active compounds read low 0.982 | locus YKL160W, strain elf1, active compounds read low 0.98 | locus YKL190W, strain CNB1, active compounds read low 0.974 | locus YKR001C, strain vps1, active compounds read low 1.01 | locus YKR026C, strain gcn3, active compounds read low 0.971 | locus YKR091W, strain srl3, active compounds read low 0.974 | locus YLL001W, strain dnm1, active compounds read low 0.979 | locus YLL026W, active compounds read low 0.976 | locus YLL041C, strain sdh2, active compounds read low 0.987 | locus YLR027C, strain aat2, active compounds read low 0.97 | locus YLR039C, strain RIC1, active compounds read low 1.04 | locus YLR058C, strain SHM2, active compounds read low 0.995 | locus YLR102C, strain apc9, active compounds read low 1 | locus YLR113W, strain HOG1, active compounds read low 0.95 | locus YLR221C, strain rsa3, active compounds read low 0.943 | locus YLR258W, strain gsy2, active compounds read low 0.963 | locus YLR262C, strain YPT6 (second series), active compounds read low 0.965 | locus YLR262C, strain YPT6, active compounds read low 1 | locus YLR268W, strain sec22, active compounds read low 0.992 | locus YLR320W, strain mms22, active compounds read low 0.933 | locus YLR330W, strain CHS5, active compounds read low 0.997 | locus YLR342W, strain FKS1 (second series), active compounds read low 0.993 | locus YLR342W, strain FKS1, active compounds read low 0.948 | locus YLR357W, strain rsc2, active compounds read low 0.974 | locus YLR370C, strain arc18, active compounds read low 0.981 | locus YLR371W, strain rom2, active compounds read low 1.01 | locus YLR384C, strain iki3, active compounds read low 0.975 | locus YLR418C, strain cdc73, active compounds read low 0.995 | locus YML016C, strain PPZ1, active compounds read low 1 | locus YML032C, strain rad52, active compounds read low 1 | locus YML120C, strain ndi1, active compounds read low 0.982 | locus YML124C, strain tub3, active compounds read low 0.995 | locus YMR058W, strain fet3, active compounds read low 0.965 | locus YMR078C, strain ctf18, active compounds read low 1 | locus YMR125W, strain sto1, active compounds read low 0.985 | locus YMR129W, active compounds read low 0.975 | locus YMR205C, strain PFK2, active compounds read low 0.946 | locus YMR223W, strain ubp8, active compounds read low 1 | locus YMR231W, strain pep5, active compounds read low 0.946 | locus YMR263W, strain SAP30, active compounds read low 0.996 | locus YMR307W, strain GAS1, active compounds read low 0.92 | locus YNL067W, strain RPL9B, active compounds read low 0.981 | locus YNL071W, strain lat1, active compounds read low 0.949 | locus YNL153C, strain GIM3, active compounds read low 0.988 | locus YNL183C, strain NPR1, active compounds read low 0.99 | locus YNL209W, strain ssb2, active compounds read low 0.996 | locus YNL233W, strain BNI4, active compounds read low 0.991 | locus YNL248C, strain rpa49, active compounds read low 0.963 | locus YNL250W, strain rad50, active compounds read low 1.01 | locus YNL271C, strain bni1, active compounds read low 0.989 | locus YNL298W, strain CLA4, active compounds read low 1 | locus YNL307C, strain MCK1, active compounds read low 1 | locus YNL322C, strain KRE1 (second series), active compounds read low 0.979 | locus YNR049C, strain mso1, active compounds read low 0.97 | locus YNR052C, strain pop2, active compounds read low 0.996 | locus YOL012C, strain htz1 1.12 | locus YOL147C, strain pex11, active compounds read low 0.988 | locus YOR001W, strain rrp6, active compounds read low 0.956 | locus YOR061W, strain CKA2, active compounds read low 0.995 | locus YOR069W, strain VPS5, active compounds read low 1 | locus YOR070C, strain gyp1, active compounds read low 1 | locus YOR080W, strain dia2, active compounds read low 0.978 | locus YOR083W, strain WHI5, active compounds read low 0.971 | locus YOR106W, strain vam3, active compounds read low 0.963 | locus YOR136W, strain idh2, active compounds read low 1 | locus YOR144C, strain elg1, active compounds read low 0.996 | locus YOR184W, strain ser1, active compounds read low 0.969 | locus YOR231W, strain MKK1, active compounds read low 1.01 | locus YOR265W, strain rbl2, active compounds read low 0.975 | locus YOR270C, strain vph1, active compounds read low 0.88 | locus YOR290C, strain snf2, active compounds read low 0.974 | locus YOR316C, strain cot1, active compounds read low 1.01 | locus YPL051W, strain arl3, active compounds read low 1 | locus YPL078C, strain atp4, active compounds read low 0.972 | locus YPL106C, strain sse1, active compounds read low 0.982 | locus YPL240C, strain hsp82, active compounds read low 0.971 | locus YPL256C, strain CLN2, active compounds read low 1.04 | locus YPR119W, strain clb2, active compounds read low 0.995 | locus YPR141C, strain kar3, active compounds read low 1.01 | locus YPR163C, strain tif3, active compounds read low 1.01 | locus YPR167C, strain met16, active compounds read low 0.994 | strain wtn01, active compounds read low 1.01
